Giardia kill = Small Molecules that selectively kill Giardia lamblia: qHTS | Giardia lamblia trophozoite viability | activity change, % at 7.66 µM, hits read low | actives 0.15% (n = 340,000) | AID 540267, 2011; in the data active means activity change below about -80%;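 further: parasites exposed to compound for two days anaerobically before the ATP read; on the % scale 0 is the no-effect control and ±100 the full control effect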
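Each well holds 100 Giardia trophozoites and compound. After two days (48 hrs) at 37 deg C in anaerobic conditions, ATP is quantified by luminescence.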
B2AR arrestin = qHTS assay of beta-arrestin-biased ligands of beta2-adrenergic receptor; Beta-2 adrenergic receptor (Homo sapiens), P07550; beta-arrestin recruitment to beta2AR, cell-based reporter; Potency, µM (top dose mostly 46.1 µM), without a hit: at the highest dose activation, most hits filed as activators; actives 0.02% (n = 330,000); active means well fitted activation curve with a large enough effect;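 further: potency means the concentration at half of the fitted maximal effect; 0% = DMSO controls and full agonism = EC100 isoproterenol or metaproterenol; nearly all actives have a fitted effect of over 65% in size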
D3 antag = qHTS of D3 Dopamine Receptor Antagonist: qHTS | D(3) dopamine receptor (Homo sapiens), P35462 | D3R cells, DiscoveRx beta-arrestin luminescence, antagonist mode; active compounds read low | max response, negative = inhibition, % | actives 2.5% (n = 360,000) | AID 652054, 2013; in the data active means max response below about -50%; further: on the % scale 0 is the no-effect control and ±100 the full control effect
Target sequence (P35462 whole entry, looked up): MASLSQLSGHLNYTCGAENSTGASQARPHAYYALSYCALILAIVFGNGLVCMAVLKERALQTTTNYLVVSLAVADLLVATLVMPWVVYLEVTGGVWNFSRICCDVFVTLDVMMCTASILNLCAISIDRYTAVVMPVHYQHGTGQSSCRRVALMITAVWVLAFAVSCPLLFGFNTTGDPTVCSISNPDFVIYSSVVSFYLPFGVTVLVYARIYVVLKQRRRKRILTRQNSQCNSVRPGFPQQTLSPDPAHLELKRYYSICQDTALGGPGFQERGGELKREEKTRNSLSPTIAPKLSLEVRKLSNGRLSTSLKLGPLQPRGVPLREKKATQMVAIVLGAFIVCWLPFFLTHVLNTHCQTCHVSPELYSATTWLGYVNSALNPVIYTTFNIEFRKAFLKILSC
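Cells expressing the human receptor were seeded at 1500 cells/well, incubated overnight at 37 degrees C in 5% CO2, then exposed to library compounds with dopamine controls for 90 minutes at 37 degrees C before luminescent detection.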
D3 ag = qHTS of D3 Dopamine Receptor Agonist: qHTS; D(3) dopamine receptor (Homo sapiens), P35462; D3R DiscoveRx beta-arrestin cells, luminescence, 90 min; max activation, %; actives 0.58% (n = 410,000); AID 652048, 2013; in the data active means max activation above about 30%; further: 0% is about no effect
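Agonist mode: compounds and dopamine controls were applied to plated cells for 90 min at 37 degrees C after an overnight attachment at 1500 cells/well. Luminescent read-out followed 30 - 60 minutes at room temperature with DiscoveRx detection reagent.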
Numbers without * were called inactive; ? = inconclusive; . = not tested or not shown; ! = not active in a repeat. A selection: hits, their analogues and other compounds. The true share with any hit is near 2.8%.

SMILES	Giardia kill	B2AR arrestin	D3 antag	D3 ag
CN(C)c1ccc(NC(=O)CN2C(=O)c3ccccc3Sc3ccc(C(=O)N4CCCC4)cc32)cc1	.	.	.	0
Cc1ccc(C)c(S(=O)(=O)Nc2ccccc2C(=O)Nc2ccccc2N2CCOCC2)c1	1	0%	-57*	-4
O=C1N/C(=N/N=C/c2ccccc2O)SC1Cc1ccc(F)cc1 (stereo unspecified)	2	4%	-56*	-17
O=S(=O)(Cc1ccccc1)N1CCN(c2nc(-c3cccs3)nc3ccccc23)CC1	3	.	.	.
CCS(=O)(=O)c1nc(S(=O)(=O)c2ccc(Cl)cc2)c(NCc2ccc(Cl)cc2)s1	.	.	.	-14
COc1ccccc1N1CCN(C/C(C)=C/c2ccccc2)CC1	2	0%	-89*	-71
CC1CCCN(CCCNC(=O)c2cc3c(s2)-c2ccccc2OC3)C1 (stereo unspecified)	-20	1%	?	-15
CCn1ncc(/C=N/N=C2\CCC3C4CCc5cc(O)ccc5C4CCC23C)c1C (stereo unspecified)	-9	0%	88	34*
CCN(CC)C(=O)/C(C#N)=C/c1cc(O)c(O)c([N+](=O)[O-])c1	.	.	.	4
Cc1c(C(=O)NCc2ccccc2)sc2nc3n(c(=O)c12)CCCCC3	.	.	.	4
Cc1ccc(CNc2ncnc3nc[nH]c23)cc1	7	.	.	.
O=C(Nc1ccc(N2CCCCC2)cc1)c1ccccn1	-102*	0%	2	2
FC(F)(F)c1ccc(C2Nc3cccc4cccc(c34)N2)cc1	5	0%	-9	-3
C=CCc1ccccc1OCC(O)CN1CCN(Cc2ccc3c(c2)OCO3)CC1 (stereo unspecified)	-10	-1%	-89*!	-7
CCN(CC)C(=O)C1CCCN(C/C=C/c2ccccc2[N+](=O)[O-])C1 (stereo unspecified)	-16	0%	-12	-8
CN(C)CCCOc1ccc(Cl)cc1Br	11	0%	?	-29
O=C(O)C1CCCCC1C(=O)Nc1ccccc1Cl (stereo unspecified)	-4	0%	24	13
O=C1N[C@@H](Cc2ccccc2)C(=O)N2CCC[C@@H]12	-11	-1%	-16	-7
Cc1cc(NC(=O)c2c(F)cccc2F)n(-c2nc3ccccc3[nH]2)n1	-3	0%	-96*	37*
Cc1ccccc1C(OCCN(C)C)c1ccccc1 (stereo unspecified)	-1	.	-53*	.
CCc1oc2ccccc2c1C(=O)c1cc(I)c(O)c(I)c1	.	.	.	9
O=C(O)COc1ccc(/C=N/Nc2nc(Nc3ccccc3)nc(N3CCCCC3)n2)cc1	10	0%	-50*	-27
COc1ccc(CCCN2CCC(CN3C(=S)NC[C@@H]3Cc3ccccc3)CC2)cc1OC	-4	.	-55*	-57
O=C(CCC(=O)c1ccc(F)cc1)NCC1(N2CCCCC2)CCCCC1	?	-1%	-88*	-12
O=C(Nc1cccc(Cl)c1)C1CCN(c2nc3ccccc3nc2C(F)(F)F)CC1	.	.	.	6
SMILES	Giardia kill	B2AR arrestin	D3 antag	D3 ag
Cc1ccc(C(=O)Nc2ccccc2C(=O)O)cc1S(=O)(=O)NCc1ccccc1	0	1%	8	-5
C=Cc1ccc(Cn2c(=O)n(-c3cccc(C)c3)c(=O)c3c2c2cc(C)ccc2n3C)cc1	.	.	.	1
COc1ccc(CNC(=O)c2ccc(-c3nc(CSc4ccccc4)c(C)o3)cc2)cc1	.	.	.	-7
COC(=O)c1[nH]c2cc(OC)ccc2c1NC(=O)CCN1CCN(Cc2ccc3c(c2)OCO3)CC1	-9	0%	-81*	-9
Cc1ccc(C(c2cc(Cl)c3cccnc3c2O)N2CCN(C)CC2)cc1 (stereo unspecified)	-25	0%	-118*	-31
C[C@@]12C(=O)N(CCO)CC(=O)N1[C@H](/C=C/c1ccccc1)[C@@H]1C(=O)N(c3ccccc3)C(=O)[C@@H]12	-16	0%	-59*	-4

Compound activity: PubChem BioAssay, National Center for Advancing Translational Sciences (NCATS)
